Reference: PubChem BioAssay (NCI)
This is part of a sample that, as a whole, favours compounds with a hit. Of some 79,000 tested, about 15% had one in any assay. Unmarked numbers belong to inactive results. The source made the active and inactive calls. Rule as the data show it: active = growth inhibition above about 70%; inactive = the rest.

Experiments:
[1] = NCI Yeast Anticancer Drug Screen. Data for the rad50 strain (AID 155);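 also: 0% = growth of vehicle-only cultures of the same strain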; conditions: S. cerevisiae rad50 strain growth inhibition, hits give high values
Method in brief: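 Relative growth inhibition (compound vs vehicle) was measured in yeast with a defined repair-gene alteration.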

[2] = NCI Yeast Anticancer Drug Screen. Data for the mec2-1 strain (AID 157); conditions: S. cerevisiae mec2-1 strain, hits give high values
Method in brief: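 Mutant yeast (mec2-1) grown with compound; growth inhibition relative to vehicle control reported.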

[3] = NCI Yeast Anticancer Drug Screen. Data for the sgs1 mgt1 strain (AID 161);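 also: 0% = growth of cultures given vehicle only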; conditions: S. cerevisiae sgs1 mgt1 strain, hits give high values
Method in brief: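 This yeast growth screen uses a strain with defined DNA-repair lesions; compound-treated growth is compared with vehicle-treated growth.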

[4] = NCI Yeast Anticancer Drug Screen. Data for the cln2 rad14 strain (AID 165);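 also: 0% = growth equal to vehicle treated cultures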; conditions: S. cerevisiae cln2 rad14 strain, hits give high values
Method in brief: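 Readout is yeast growth inhibition versus vehicle-treated controls, using a strain with cln2 and rad14 alterations exposed to compound.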

[5] = NCI Yeast Anticancer Drug Screen. Data for the bub3 strain (AID 167); conditions: S. cerevisiae bub3 mutant strain, hits give high values
Method in brief: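 Screening used yeast with an engineered genetic alteration affecting cell cycle control. Compound-exposed cultures were compared with vehicle cultures, and reduced growth was taken as inhibition.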

[6] = NCI Yeast Anticancer Drug Screen. Data for the mlh1 rad18 strain (AID 175); conditions: S. cerevisiae mlh1 rad18 strain growth inhibition, hits give high values
Method in brief: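 Genetically defined yeast (DNA repair-deficient) exposed to compounds; growth inhibition determined relative to vehicle.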

[7] = at 5.0 µM (retest, dose inferred, filed as 0.5)
[8] = at 50.0 µM (retest, dose inferred, filed as 5.0)

Compound	growth inhibition [1, 7]	growth inhibition [1, 8]	growth inhibition ([1]; at 50.0 µM)	growth inhibition [2, 7]	growth inhibition [2, 8]	growth inhibition ([2]; at 50.0 µM)	growth inhibition [3, 7]	growth inhibition [3, 8]	growth inhibition ([3]; at 50.0 µM)	growth inhibition [4, 7]	growth inhibition [4, 8]	growth inhibition ([4]; at 50.0 µM)	growth inhibition [5, 7]	growth inhibition [5, 8]	growth inhibition ([5]; at 50.0 µM)	growth inhibition [6, 7]	growth inhibition [6, 8]	growth inhibition ([6]; at 50.0 µM)
CCN(CC)CCOC(=O)CCN1CC2CCC(CC2)C1	14%	15%	-35.6%	13%	7%	-22.1%	17%	4%	-23.9%	23%	3%	9.4%	0%	-4%	-32.8%	18%	10%	-21.4%
O=C(Cc1ccc2c(c1)OCO2)c1ccc(O)cc1O	6%	84% (active)	97.4% (active)	1%	93% (active)	98.4% (active)	9%	85% (active)	96.7% (active)	6%	84% (active)	96.1% (active)	10%	90% (active)	97.2% (active)	5%	88% (active)	96.5% (active)
OC1(CCc2ccccc2)COC(C(F)(F)F)(C(F)(F)F)C1 (stereo not given)	18%	24%	76.4% (active)	16%	18%	66%	14%	23%	78.4% (active)	1%	23%	52.8%	5%	21%	61.1%	26%	30%	74.8% (active)
Cc1cc(Cl)c2c(c1)C(=N/O)/C(=C\c1ccco1)O2	100% (active)	99% (active)	88% (active)	100% (active)	99% (active)	90.3% (active)	96% (active)	99% (active)	83.5% (active)	77% (active)	99% (active)	88% (active)	100% (active)	99% (active)	89% (active)	99% (active)	99% (active)	85.2% (active)
Nc1ccc(S(=O)(=O)O)c2cccc(S(=O)(=O)O)c12	-2%	-2%	3.45%	-2%	0%	7.4%	-2%	0%	31.5%	-1%	-7%	71.9% (active)	0%	2%	27.2%	-1%	-2%	-12.9%
CC(C)CNc1cc(Cl)nc(N)n1	-1%	0%	88% (active)	4%	1%	92.3% (active)	2%	-3%	89.9% (active)	-2%	-6%	91.3% (active)	1%	-2%	59%	-4%	-5%	95.5% (active)
O=C(c1ccccc1)c1ccccc1S(=O)(=O)Nc1ccccc1	-5%	79% (active)	62.9%	-2%	69%	27.8%	-3%	77% (active)	30.2%	-8%	86% (active)	62.1%	4%	91% (active)	64.2%	-2%	87% (active)	72.8% (active)
Cc1c(CC=C(c2ccccc2)c2ccccc2)cccc1C[N+](C)(C)C	95% (active)	73% (active)	90.7% (active)	78% (active)	34%	62.8%	99% (active)	98% (active)	99% (active)	2%	61%	48.1%	25%	72% (active)	80.2% (active)	95% (active)	98% (active)	98.2% (active)
CC1(C)N=C(N)N=C(N)N1c1cccc(CCCCC(=O)CCl)c1	15%	89% (active)	95.8% (active)	0%	72% (active)	95% (active)	-5%	79% (active)	95.9% (active)	-5%	62%	81.6% (active)	-5%	51%	86.7% (active)	-18%	91% (active)	97.8% (active)
O=C(O)C(c1ccc(Cl)cc1)c1ccc(Cl)cc1	10%	98% (active)	95.3% (active)	9%	98% (active)	95.5% (active)	7%	99% (active)	91.9% (active)	6%	97% (active)	92.5% (active)	9%	99% (active)	97.4% (active)	13%	96% (active)	95.8% (active)
